# KB-3-1 cytotox: qHTS assay for MDR1-selective chemotherapeutics: Primary screen using the parental adenocarcinoma cell KB-3-1 | KB-3-1 viability, CellTiter-Glo ATP luminescence, 72 h | Potency, µM (series often up to 46.1 µM), hits mostly cytotoxic | actives 1.4% (n = 400,000); also: % is scaled to controls: 0 for no effect and ±100 for the full control effect; nearly all actives have a fitted effect of over 60% in size
#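 Viability of parental KB-3-1 cells, measured by CellTiter-Glo luminescence, followed a 72 h incubation at 37 °C with pinned compounds in phenol-red-free DMEM containing 10% FBS.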
# SW480 rerep: A quantitative high throughput screen for small molecules that induce DNA re-replication in SW480 colon adenocarcinoma cells; actives 1.8% (n = 340,000); SW480 DNA re-replication, Hoechst DNA content imaging, 48 h; Potency, µM (highest dose often 46.1 µM), for inactives: at the top dose re-replication activation, most hits filed as activators; also: % of control where 0% means no effect; nearly all actives have a fitted effect of over 55% in size
#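 Image-based read-out: total Hoechst fluorescence of nuclei (405 nm excitation, 500-530 nm emission), with hits raising the fraction of high-intensity nuclei. SW480 colon cells incubated 48 hr with compounds at 37 C.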
# PINK1 modulator: A Quantitative High throughput Screen to Identify Chemical Modulators of PINK1 Expression | PINK1 immunofluorescence, high-content cytometry, 24 h | Potency, µM (series often up to 76.6 µM), without a hit: at the top dose activation (PINK1 increase), usual class: activators | actives 0.2% (n = 410,000); active = well fitted activation curve with a large enough effect; inconclusive = small, poorly fitted or top-dose-only effect; cell line not stated here; also: % of control where 0% means no effect; nearly all actives have a fitted effect of over 65% in size
#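 Stable cell line treated 24 h with compounds at 5 concentrations (CCCP controls), then fixed and immunostained for PINK1 plus nuclear and cell stains; PINK1 immunofluorescence quantified by laser-scanning microplate cytometry.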
# MCF10A rerep: A quantitative high throughput screen for small molecules that induce DNA re-replication in MCF 10a normal breast cells; actives 2.9% (n = 350,000); MCF 10A DNA re-replication, Hoechst nuclear intensity, 48 h; AID 624296, 2012; Potency, µM (top dose mostly 46.1 µM), inactives show at the top dose activity, positive = re-replication, actives largely listed as activators; also: % of control where 0% means no effect; nearly all actives have a fitted effect of over 50% in size
# KB-V1 MDR tox: qHTS assay for MDR1-selective chemotherapeutics: Primary screen using the drug-selected MDR subline cells KB-V1; KB-V1 MDR cells viability, CellTiter-Glo, 72 h; Potency, µM (titrated, usually from 46.1 µM), actives largely listed as cytotoxic; actives 3.4% (n = 400,000); AID 1347076, 2019; also: % is scaled to controls: 0 for no effect and ±100 for the full control effect; nearly all actives have a fitted effect of over 60% in size
#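 Drug-selected KB-V1 cells, grown in DMEM lacking phenol red with 10% FBS, receive compound titrations; after three days at 37 degrees C, surviving cell ATP is quantified by CellTiter-Glo luminescence and responses normalized and curve-fitted.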
# Active calls of the source: *; i = inactive; ? = inconclusive; nt = no result given; ! = a repeat was not active; [ ] = remark or other dose. A selection: hits, their analogues and other compounds. The true share with any hit is near 6.7%. Unless noted, calls follow the shape of the dose curve; as a rule, active = well fitted curve in the direction sought with a large enough effect; inconclusive = small, poorly fitted or top-dose-only effect, or another doubt; inactive = no such curve, though single readings can be large; an effect the other way counts as inactive or inconclusive. Potency is read from the fitted curve at half-maximal effect.
SMILES,KB-3-1 cytotox,SW480 rerep,PINK1 modulator,MCF10A rerep,KB-V1 MDR tox
CCCCNC(=O)C(Sc1ccccc1)c1ccccc1 (centres undefined),i,-58%,0%,9%,15µM*
COCCNC(=O)C1(C)CCCN(Cc2ccc3ccccc3c2Br)C1 (centres undefined),i,nt,-1%,nt,i
O=C(CCCC(=O)N1CCN(c2ccc([N+](=O)[O-])cc2)CC1)c1ccccc1,i,-20%,1%,3%,?
Cc1ccc2cc(C)c(SCC(=O)Nc3ccc(S(=O)(=O)N4CCCC4)cc3)nc2c1,i,-13%,-1%,3%,i
CC(=O)Nc1ccc(N/C=C/C(=O)c2ccc(C)o2)cc1,i,0%,-3%[38.3 µM],23µM*,i
S=c1[nH]nc(-c2ccccc2)n1/N=C/c1ccc(Cl)cc1,i,-20%,4%,-13%,i
COc1ccc(C(=O)NCC(=O)N2CCC(Cc3ccccc3)CC2)cc1OC,i,-2%,2%,12%,?
Cn1c(=NC(=O)CS(=O)(=O)c2ccccc2)sc2cc([N+](=O)[O-])ccc21,i,-77%,12%,-9%,i
CCCNC(=O)c1ccc2c(c1)N=C(CCC)c1ccccc1S2,0.73µM*,nt,1%,nt,i
COc1ccc(S(=O)(=O)Nc2cccc(-c3ccc4nncn4n3)c2)cc1F,i,5.2µM*,5%,5.8µM*,?
Cc1ccc2nc(/C(C#N)=C\c3ccc(Oc4ccc([N+](=O)[O-])cn4)cc3)[nH]c2c1,i,?,9%,7%,i
O=C(/C=C/c1cccc(F)c1)NNC(=O)c1ccncc1,?,0%,0%,5%,8.2µM*
CCNC(=O)c1cc2c(c(-c3cccc(-c4cccnc4)c3)n1)[C@H](CCO)N(S(C)(=O)=O)C2,2.9µM*,nt,6%,nt,?
COc1cc(OC)cc(C(=O)Nc2ccc3c(c2)OCCO3)c1,16µM*!,-1%,0%,-1%,9.2µM*!
Cc1ccc(S(=O)(=O)NCCc2cn3ccsc3n2)c(C)c1,nt,nt,0%,nt,nt
CCn1cc[n+](C)c1P(c1ccccc1)c1ccccc1,7.3µM*,-1%,3%,-1%,i
C=CS(=O)(=O)N(Cc1ccccc1Br)[C@H](CO)CC(C)C,23µM*!,?,0%,15%,?
CCN(CC)C(=O)Cn1ncc2c([nH]c3ccccc32)c1=O,i,nt,1%,nt,i
CCOC(=O)C1(CCOC)CCN(Cc2ccc(COC)o2)CC1,i,-1%,-1%,-3%,i
CN1CCN(C2=Cc3ccccc3Sc3cc(F)ccc32)CC1,?,-6%,5%,-2%,?
Cc1ccc(Cn2c(C(C)Nc3nc(C)cs3)nc3cc(Cl)c(Cl)cc32)cc1 (centres undefined),i,-9%,2%,?,i
Fc1cccc(COc2ccccc2CNc2ccccc2)c1,i,3%,15%,-3%,i
CCNC(=O)C1(C)CCCN(C(=O)c2ccnc(Cl)c2)C1 (centres undefined),i,nt,0%,nt,?
COCC(C)NC(C(=O)Nc1ccc(Cl)c([N+](=O)[O-])c1)c1ccccc1 (centres undefined),i,-24%,8%,-3%,16µM*
Cc1cc(C)nc(SCC(=O)Nc2ncc(C(F)(F)F)cc2Cl)n1,?,1%,-1%,13%,i
CC(C)(C)c1ccc(NC(=O)N2CCCN(c3c(Cl)cncc3Cl)CC2)cc1,i,?,3%,7.3µM*,i

# From PubChem
